Out of some 48,000 compounds screened, about 13,000 (27%) showed an effect of 50% or more. This is one part of the list.
The molecules below were run on Wolbachia pipientis (assay: Anti-Wolbachia Cell-Based Screen). Details: 5 µM.
Type: functional
Design: scale not given: in the data most compounds retested in dose-response had high values
With `CN1CCN(CCCNCc2cc(O)c3cc(F)ccc3n2)CC1` the “Percent Effect” value was -16.72%.
`CSCc1nc(CNC(=O)C2CCCN(C(=O)N(C)C)C2)cs1` (stereo not drawn) was tested, and the “Percent Effect” value was 1.326%.
In the case of `CCc1nnc2n1CCN(c1nc3ccccc3o1)C2`, the “Percent Effect” value is reported as -17.82%.
For `CCCN(CC)C(=O)c1cc2c(c3ccccc3n2C)n1C(=O)N(C)C`, the “Percent Effect” value was -10.54%.
In the case of `CCOc1ccc(NC(=O)c2ccc(C#N)cc2C)cc1CO`, the “Percent Effect” value is reported as -12.77%.
`CCSc1ccc(C(=O)N2CC[C@](O)(CC)[C@H](O)C2)s1` was tested, and the “Percent Effect” value was 107.9%.
`Cn1cc2c(n1)C(CNCc1ccco1)OCC2.O=C(O)C(F)(F)F.O=C(O)C(F)(F)F` (stereo not drawn) was tested, and the “Percent Effect” value was 145.8%.
`O=C(N[C@]12CC1CN(C(=O)c1ccco1)C2)c1ccco1` (stereo partly drawn) was tested, and the “Percent Effect” value was -8.008%.
In the case of `O=C(NCCc1cccc(O)c1)NC1CCN(c2ccccc2)C1=O` (stereo not drawn), the “Percent Effect” value is reported as -1.396%.
In the case of `COc1cccc(NC(=O)NCC(Cc2cnn(C)c2)C(N)=O)c1` (stereo not drawn), the “Percent Effect” value is reported as 2.392%.
With `CCn1nc2c(cc1=O)CN(Cc1nc(N)c3ccccc3n1)CC2` the “Percent Effect” value was 12.33%.
`COCCN(Cc1ccoc1)C(=O)c1ccc(Cl)s1` was tested, and the “Percent Effect” value was 106%.
With `Cc1nc(CN2CCCC(NCc3c(C)nc4sccn34)C2)no1` (stereo not drawn) the “Percent Effect” value was -4.535%.
In the case of `CC(C)NC(=O)c1nc(Cn2c(C(F)F)nc3ccccc32)no1`, the “Percent Effect” value is reported as 117.9%.
`COCCN1CCC2(CCC(=O)N2Cc2csc(C)n2)CC1.O=C(O)C(F)(F)F.O=C(O)C(F)(F)F` was tested, and the “Percent Effect” value was 99.3%.
`CCC(CN1CCCC1)NC(=O)C1(c2ccc(F)cc2)CC1` (stereo not drawn) was tested, and the “Percent Effect” value was 125.8%.
With `CCc1cccc(N2CCC(NC(=O)c3cc[nH]n3)CC2)c1` the “Percent Effect” value was 15.39%.
In the case of `COCCN1CCN(C(=O)c2ccncc2F)Cc2cccnc21`, the “Percent Effect” value is reported as 4.379%.
With `CN(C)C(=O)N1CC2(CCOCC2)c2cc(NS(=O)(=O)C3CC3)ccc21` the “Percent Effect” value was -3.56%.
For `Cn1ccnc1CN1CCC2(CCCN2c2ncccn2)CC1.O=C(O)C(F)(F)F`, the “Percent Effect” value was -8.541%.
In the case of `CN(C)CCN(Cc1cccnc1)C(=O)c1ccn(-c2ccccc2)n1`, the “Percent Effect” value is reported as 1.059%.
For `Cc1nc(C2CCCN(C(=O)C3=NN(C(C)C)C(=O)CC3)C2)no1` (stereo not drawn), the “Percent Effect” value was -5.623%.
In the case of `CN(C)C(=O)[C@@H]1CC[C@@H]2[C@@H](CCN2Cc2nccs2)O1.O=C(O)C(F)(F)F`, the “Percent Effect” value is reported as 98.79%.
`CC(C)C(NC(=O)Nc1ccc(F)cc1)C(=O)N(C)C` (stereo not drawn) was tested, and the “Percent Effect” value was 92.8%.
For `CCn1c(CN(C)CC(=O)N(C)C)nc2c(F)cccc21`, the “Percent Effect” value was -12.46%.
In the case of `CN1CC(c2ccccc2)CC2(CCN(Cc3ncc[nH]3)CC2)C1` (stereo not drawn), the “Percent Effect” value is reported as -21.2%.
`Cc1cc(C)c2nc(CN3CCC(C#N)CC3)cc(O)c2c1` was tested, and the “Percent Effect” value was -6.492%.
In the case of `OC(COCc1ccccc1)CSc1nnc2ccccn12` (stereo not drawn), the “Percent Effect” value is reported as -5.176%.
`O=C1CCCN1CC1CCCCN1C(=O)Nc1cccc(F)c1` (stereo not drawn) was tested, and the “Percent Effect” value was -9.718%.
`COCCCC1CCCN(C(=O)CCc2csc(N)n2)C1` (stereo not drawn) was tested, and the “Percent Effect” value was 18.03%.
In the case of `O=C(c1cccnc1O)N1CCC(COc2ccccc2)CC1`, the “Percent Effect” value is reported as -5.095%.
`CCc1ccccc1CNC(=O)CNCC(F)(F)F` was tested, and the “Percent Effect” value was -0.7333%.
With `CCCS(=O)(=O)CC(=O)N1CCN(CC2CC2)c2ccccc21` the “Percent Effect” value was -17.3%.
`COc1ccc2c(c1)OCC(Cc1ccc(N)cn1)C2` (stereo not drawn) was tested, and the “Percent Effect” value was -6.73%.
In the case of `O=C(O)C(F)(F)F.c1coc(CN2CCC3(CCOCC3COCC3CC3)CC2)c1` (stereo not drawn), the “Percent Effect” value is reported as -46.4%.
`NCc1cn(CC2CCCN(C(=O)NCc3ccc(Cl)cc3)C2)nn1` (stereo not drawn) was tested, and the “Percent Effect” value was -34.24%.
For `CN1CCCN(S(=O)(=O)c2cnn(C)c2)c2cc(Cl)ccc21`, the “Percent Effect” value was -13.02%.
For `Cc1nnc(C(C)N2CCc3[nH]c4ccccc4c3C2)o1` (stereo not drawn), the “Percent Effect” value was 119.5%.
For `CN(C)CCn1c2c(ccc1=O)CC(NCc1cnn(C)c1)CC2.O=C(O)C(F)(F)F.O=C(O)C(F)(F)F` (stereo not drawn), the “Percent Effect” value was 92.68%.
In the case of `CC1CCN(c2ncc3c(n2)CN(c2ccc4c(c2)OCO4)C3=O)CC1`, the “Percent Effect” value is reported as -9.746%.
With `Cn1ccnc1CN1CCN(Cc2cc(-c3ccccc3)no2)CC1` the “Percent Effect” value was 10.9%.
`O=C(NCCCNc1cccnc1)c1ccc2nccn2c1` was tested, and the “Percent Effect” value was 1.237%.
In the case of `Cl.Cn1cc(CN2CCN(CC3(c4ccccc4)CC3)CC2)cn1`, the “Percent Effect” value is reported as 82.02%.
In the case of `Cc1ncsc1CN1C[C@@H]2CN(S(C)(=O)=O)CCO[C@@H]2C1`, the “Percent Effect” value is reported as -34.03%.
For `CC(=O)c1cc(C(=O)N2CCC3(CC2)Nc2ccccc2NC3=O)cs1`, the “Percent Effect” value was 16.29%.
In the case of `CC(C)n1ncc2c1NC(=O)CSC2C(C)(C)C` (stereo not drawn), the “Percent Effect” value is reported as 1.885%.
For `Cc1cc(C)n(C2CN(CC(=O)NC3CCOCC3)C2)n1`, the “Percent Effect” value was -6.139%.
With `CCOCc1nn(C)c2c1CN(C(=O)c1ccno1)CC2` the “Percent Effect” value was -1.809%.
With `Cc1n[nH]c(=O)c2c(NC(=O)CN3CCC(O)CC3)oc(C)c12` the “Percent Effect” value was 10.48%.
`CCCC(C(=O)NC1CCN(S(C)(=O)=O)CC1)c1ccccc1` (stereo not drawn) was tested, and the “Percent Effect” value was -7.418%.
In the case of `Cc1cc(C)n(C2CN(CC(O)Cn3cccn3)C2)n1` (stereo not drawn), the “Percent Effect” value is reported as -3.488%.
In the case of `CC(C)NC(=O)[C@@H]1C[C@@H]2CCN(Cc3ccoc3)C[C@H]2O1.O=C(O)C(F)(F)F`, the “Percent Effect” value is reported as 74.8%.
In the case of `Cc1cccc(N2CCN(C(=O)CN3CCC(C(N)=O)CC3)CC2)c1`, the “Percent Effect” value is reported as 3.313%.
`Cc1ccc(-c2cc(CNC(=O)N3CCOC(C)C3)on2)cc1` (stereo not drawn) was tested, and the “Percent Effect” value was -4.045%.
With `CO[C@H]1C[C@@H]2CN(C(=O)c3ccc(C)s3)C[C@@H]2C1` the “Percent Effect” value was 128.5%.
With `COc1ccc(Br)cc1SCCS(C)(=O)=O` the “Percent Effect” value was 106.5%.
In the case of `OC(CN1CCC(c2ccn[nH]2)CC1)c1cc(F)ccc1F` (stereo not drawn), the “Percent Effect” value is reported as 116%.
With `COc1cc(S(=O)(=O)N2C[C@@H](C)[C@@](C)(O)C2)c(C)cc1C` the “Percent Effect” value was -12.13%.
